Paper PMC4336329 (PLoS ONE, 2015)
Screen size: about 310,000 compounds; about 14,000 (4.5%) showed an effect of 50% or more. The effect is printed as a negative number. For the sample, strong results were picked, then their nearest neighbours and some compounds at random.

These compounds were tested against human ether-à-go-go-related gene (hERG) potassium channel (human, UniProt Q12809) (assay: primary screen, population patch clamp on CHO cells stably expressing hERG; higher = less effect of the substance).
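Also: peak tail current of the secondary pulse compared with the same well before compound.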

Chain of human ether-à-go-go-related gene (hERG) potassium channel (Q12809 whole entry, looked up): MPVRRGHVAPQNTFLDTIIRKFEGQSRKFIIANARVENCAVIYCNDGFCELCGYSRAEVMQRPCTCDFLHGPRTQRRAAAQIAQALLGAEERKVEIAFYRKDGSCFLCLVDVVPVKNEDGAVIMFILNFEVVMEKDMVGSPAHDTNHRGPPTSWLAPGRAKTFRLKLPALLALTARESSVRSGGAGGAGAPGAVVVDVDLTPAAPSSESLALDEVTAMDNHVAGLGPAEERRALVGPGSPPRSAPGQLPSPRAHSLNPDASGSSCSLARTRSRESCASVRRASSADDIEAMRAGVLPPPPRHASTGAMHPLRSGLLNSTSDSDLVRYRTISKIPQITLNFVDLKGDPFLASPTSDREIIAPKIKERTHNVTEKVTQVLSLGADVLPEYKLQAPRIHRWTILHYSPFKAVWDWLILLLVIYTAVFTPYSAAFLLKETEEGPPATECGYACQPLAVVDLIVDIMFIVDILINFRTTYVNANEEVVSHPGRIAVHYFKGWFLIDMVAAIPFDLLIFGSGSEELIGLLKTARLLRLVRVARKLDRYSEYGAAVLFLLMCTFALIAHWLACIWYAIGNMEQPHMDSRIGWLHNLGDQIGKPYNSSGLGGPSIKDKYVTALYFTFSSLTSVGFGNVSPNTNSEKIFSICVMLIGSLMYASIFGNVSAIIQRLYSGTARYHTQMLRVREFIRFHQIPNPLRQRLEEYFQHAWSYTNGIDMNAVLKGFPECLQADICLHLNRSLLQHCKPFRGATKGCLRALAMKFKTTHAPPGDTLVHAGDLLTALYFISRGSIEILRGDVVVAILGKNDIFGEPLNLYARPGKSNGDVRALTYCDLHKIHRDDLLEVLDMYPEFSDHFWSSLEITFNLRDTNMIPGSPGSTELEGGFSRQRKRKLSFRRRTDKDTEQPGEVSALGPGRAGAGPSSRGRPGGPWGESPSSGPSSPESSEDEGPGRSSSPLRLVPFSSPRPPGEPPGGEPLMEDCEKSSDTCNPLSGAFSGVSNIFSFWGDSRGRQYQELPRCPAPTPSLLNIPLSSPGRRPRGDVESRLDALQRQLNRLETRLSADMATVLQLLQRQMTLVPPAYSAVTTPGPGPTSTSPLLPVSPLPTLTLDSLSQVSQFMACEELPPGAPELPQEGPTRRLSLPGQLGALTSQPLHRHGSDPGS

Row | Compound | hERG current change (%, negative = inhibition) at 10uM
1 | C=CCn1c(SCc2cccc(F)c2)nc2cc(C(=O)N3CCC(C(N)=O)CC3)ccc2c1=O | -34.7%
2 | CS(=O)(=O)N1CCN(c2ccccc2NC(=O)c2cc(Br)ccc2Cl)CC1 | -30.3%
3 | NNc1nc(-c2ccccc2)c2cc(Cl)ccc2n1 | -11.3%
4 | O=c1c2ccccc2nc(N2CCCC2)n1-c1ccccc1 | 10.7%
5 | O=C(NNC(=O)C1CC=CCC1)c1ccccc1O (centres unmarked) | -4.58%
6 | CCOC(=O)N1CCN(C(=O)c2cc(COc3cccc(C(F)(F)F)c3)on2)CC1 | -76.7%
7 | Cc1cccc(NC(=O)CSCC(=O)Nc2cc(Cl)ccc2N2CCN(C)CC2)c1 | -72.8%
8 | O=C(c1ccc(S(=O)(=O)c2ccccc2Cl)c([N+](=O)[O-])c1)N1CCCCCC1 | -11%
9 | CCC(=O)NC(NC(=S)Nc1ccc(S(N)(=O)=O)cc1)C(Cl)(Cl)Cl (centres unmarked) | -1.3%
10 | COc1ccccc1OCC(=O)NCC(c1cccs1)N1CCOCC1 (centres unmarked) | -4.48%
11 | O=C(NCC1CCCO1)c1cnn2c1NC(c1ccccc1)CC2C(F)(F)F (centres unmarked) | 1.68%
12 | CN(C(=O)c1ccccc1OC1CCN(S(C)(=O)=O)CC1)C1CCOC1 (centres unmarked) | 11.7%
13 | O=C(O)c1ccc(N/N=C/C2=C(N3CCOCC3)C(=C\c3ccccc3)/CC2)cc1 | 7.96%
14 | COc1cc(CNCCCN2CCOCC2)ccc1OCC(=O)Nc1cccc(C(F)(F)F)c1.Cl | -56.6%
15 | Nc1cccc(C(=O)Nc2cccc3ncccc23)c1 | 23.8%
16 | O=C(CSc1nc2ccccc2c(=O)n1CC1CCCO1)Nc1ccccc1 (centres unmarked) | -14.1%
17 | O=C(/C=C/c1cccs1)Nc1sc2c(c1C(=O)O)CCCC2 | 28.5%
18 | O=C(CSc1nc2ccccc2c(=O)n1-c1ccccc1)NCc1ccc2c(c1)OCO2 | 3.23%
19 | O=C(c1cc2sccc2n1Cc1ccccc1)N1CCCc2ccccc21 | 1.8%
20 | COc1ccc(N2CCN(C(=O)c3ccc4c(c3)OCO4)CC2)cc1 | -21.7%
21 | COc1ccc(N2CCN(C(=O)CSc3ccccc3)CC2)cc1 | 4.44%
22 | Br.CCCN1CCc2cc(O)cc3c2[C@H]1Cc1ccc(O)c(O)c1-3.O | -57.8%
23 | Cn1c(CCN2CCCC2)nc2cc(NS(=O)(=O)c3ccccc3)ccc21 | -40.9%
24 | O=C(NCc1ccccc1CN1CCCC1)c1ccc(OCc2cscn2)cc1 | -30%

Row | Compound | hERG current change (%, negative = inhibition) at 10uM
25 | O=C(NCCCCc1ccccc1)c1ccccc1Cl | -9.21%
26 | CN(CC(=O)Nc1ccc(F)c(F)c1F)C(=O)c1ccc(-n2cncn2)c([N+](=O)[O-])c1 | -40.6%
27 | Cc1ccc(NC(=O)N/C=C/c2ccco2)cc1C | -1.57%
28 | CCCn1c(N)c(C(=O)CN(C)CC(=O)Nc2ccccc2CC)c(=O)[nH]c1=O | -42%
29 | CCn1cc(C(=O)NCc2cccnc2)c(=O)c2cc(F)c(N3CCN(C(=O)c4ccco4)CC3)cc21 | -37.6%
30 | COc1cccc(N2C(=O)Nc3ccc(Br)cc3C2(O)C(=O)NCCCN(C)C)c1 (centres unmarked) | 19.3%
31 | COc1ccc(N2CCN(c3cc(C)c4ccc(O)cc4n3)CC2)cc1 | -24.4%
32 | Cc1ccnn1C(C)C(=O)O (centres unmarked) | 26.3%
33 | COc1ccc(C(=O)COC(=O)/C=C/c2ccc(S(=O)(=O)Nc3cccc(S(N)(=O)=O)c3)cc2)cc1 | 4.88%
34 | COc1ccc(-c2cn(-c3ccc(SC(F)F)cc3)c3[n+]2CCC3)cc1OC.[Br-] | -62.4%
35 | CCCCn1nnnc1SCC(=O)NNC(=O)C1CCCCC1 | -1.79%
36 | O=C(CCC(=O)N1CCSc2ccccc21)Nc1ccc(F)cc1 | -4.12%
37 | O=C(NCC1CCOCC1)c1ccc2nc(Cc3cccc(Cl)c3)oc2c1 | -12.8%
38 | COc1cccc(NC(=O)Nc2cc(C(=O)O)ccc2N2CC3CC(C2)c2cccc(=O)n2C3)c1 (centres unmarked) | 8.25%
39 | C=CCn1c(SCCCCCC)nc(O)cc1=O | -4%
40 | CC1(C)SC(=S)N(/N=C/c2cccnc2)C1N(O)C(=O)Nc1ccccc1 (centres unmarked) | -5.91%
41 | O=C(O)C(=O)O.Oc1ccccc1CN1CCC(C(O)(c2ccccc2)c2ccccc2)CC1 | -68.5%
42 | CC(C)(C)NC(=O)COC(=O)c1ccc(Cl)cc1O | 18.8%
43 | CCOC(=O)C1(CCOc2ccccc2)CCN(Cc2cccn2-c2ncccn2)CC1 | -76.4%
44 | O=C(C1CCCN(S(=O)(=O)c2ccc([N+](=O)[O-])cc2)C1)N1CCCCC1 (centres unmarked) | -62%
45 | CN(C)S(=O)(=O)c1cccc(-c2csc(=Nc3ccccc3)n2CCCN2CCOCC2)c1 | -26.5%
46 | COc1ccc(OCCCNCCc2ccccc2)cc1.O=C(O)C(=O)O | -57%
47 | C/C=C(/C)C(=O)OC1c2c(ccc3ccc(=O)oc23)OC(C)(C)C1OC(C)=O (centres unmarked) | -71.8%
